Our source for the growth values is PubChem BioAssay (NCI).

What all share (experiment): NCI-60 one-dose screen, 48 h (100 = growth as untreated, 0 = no growth, -100 = all killed)
In test [1] the test system is HCT-15 colon. The settings on record: 10 µM unless noted.
Test [2] deals with HT29 colon. The settings on record: 10 µM unless noted.
Test [3] concerns SNB-75 CNS. The settings on record: 10 µM unless noted.
Test [4] relates to SNB-19 CNS. The conditions noted are these: 10 µM unless noted.
For test [5], the system named is U251 CNS. The settings on record: 10 µM unless noted.
The subject of test [6] is PC-3 prostate. The settings on record: 10 µM unless noted.
Test [7] has as its system SK-MEL-5 melanoma. The settings on record: 10 µM unless noted.
Test [8] deals with UACC-62 melanoma. The settings on record: 10 µM unless noted.
The subject of test [9] is SK-MEL-28 melanoma. The settings on record: 10 µM unless noted.
The test system of test [10] is SK-MEL-2 melanoma. The conditions noted are these: 10 µM unless noted.
In test [11] the test system is SN12C renal. The conditions noted are these: 10 µM unless noted.
Test [12] deals with UO-31 renal. The conditions noted are these: 10 µM unless noted.
Test [13] deals with TK-10 renal. The conditions noted are these: 10 µM unless noted.
Test [14] concerns ACHN renal. The conditions noted are these: 10 µM unless noted.
Test [15] deals with CAKI-1 renal. The settings on record: 10 µM unless noted.
Test [16] relates to A498 renal. The conditions noted are these: 10 µM unless noted.
In test [17] the test system is CCRF-CEM leukemia. The settings on record: 10 µM unless noted.
For test [18], the system named is MOLT-4 leukemia. The settings on record: 10 µM unless noted.
For test [19], the system named is LOX IMVI melanoma. The settings on record: 10 µM.
In test [20] the test system is EKVX NSCLC. The settings on record: 10 µM unless noted.

Structures are written as SMILES. The panel holds about 83,000 compounds, 20% with a hit somewhere; the sample as a whole holds those more often.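 Assay: single dose, 48 h. Readout: percent growth (0 = no net growth; negative = cell death). Active: <10.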 A number with no mark means an inactive call. The source made the active and inactive calls.

For the compound `CN1CCC(c2ccccc2)(c2ccccc2)C(=O)C1`, the growth in [1] is 70.2%; in test [2] it was 81.7%; in test [3], 58%; in test [4], 90.7%; in test [5], 91.3%; in [6], 85.7%. Moreover, the growth in test [7] is 97.7%; in [8], 93.6%; in [9], 119%; in test [10], 122%; in test [11], 101%; in [12], 68.9%. Moreover, the growth was 76.4% in [13]; 102% in test [14]; 71.2% in [15]; 106% in test [16]; 29.1% in test [17]; 92.7% in test [18].
As for `CN1CCC(CN2c3ccccc3Sc3ccccc32)C1` (stereo not given), the growth is 83.9% in test [1]; 45.8% in [2]; 57.7% in [3]; 98.1% in [4]; 91.1% in test [5]; 63.6% in test [6]. Also, the growth in test [7] is 76.6%; in [8] it was 90.4%; in [19], 76.5%; in test [10], 114%; in [11], 97.1%; in [12], 60.2%. Also, the growth in test [13] is 92%; in test [14], 86.1%; in test [15], 79.4%; in test [16], 109%; in test [17] it was 72.7%; in test [18] it was 79.1%.
As for `C[C@@]1(CO)[C@H](O)CC[C@@]2(C)[C@H]1CC[C@H]1C[C@@H]3C[C@@]12CC[C@@]3(O)COC(=O)CN`, the growth in [1] was 54%; in test [2], 38.7%; in [3], 57.3%; in test [4], 59.6%; in test [5], 44.3%; in test [6], 45.4%. Further, the growth in test [7] was -43.8% (active); in [8], 26.3%; in test [19], 29%; in [10] it was 102%; in test [20], 74.2%; in test [11], 61.6%. The growth was 22.7% in test [12]; 85.3% in test [13]; 14.6% in test [14]; 17% in test [15]; 32.8% in test [17]; 28.2% in test [18].
For `CCCCCCCCCCCC(=O)OC(C)C(=O)NCCCC` (stereo not given), the growth is 106% in [1]; 101% in [2]; 105% in test [3]; 106% in [4]; 93.7% in [5]; 95.8% in [6]. Moreover, the growth in test [7] is 102%; in test [8] it was 103%; in test [9] it was 121%; in test [10], 108%; in [11], 102%; in test [12], 94.5%. The growth in test [13] is 90.8%; in test [14] it was 116%; in test [15], 99.1%; in [17], 101%; in test [18], 87.7%.
On to `O=C1C=CC(=O)c2c(O)c(CO)c(CO)c(O)c21`, for which the growth in test [1] was 37.8%; in test [2], 60%; in [3], 55.9%; in test [4] it was 103%; in test [5] it was 105%; in [6], 25.6%. In addition, the growth is 73.8% in [7]; 93.3% in test [8]; 73.5% in [19]; 119% in test [10]; 105% in test [20]; 101% in [11]. Besides, the growth in [12] is 75.5%; in test [13], 107%; in [14], 95.3%; in [15], 93.4%; in [16], 120%; in test [17], 78.5%. Besides, the growth in [18] was 86.6%.
Regarding `O=[N+]([O-])C=C(c1ccccc1)c1ccccc1`, the growth in test [1] is 42.7%; in test [2], 91.7%; in test [3], 59.4%; in [4], 85.5%; in [5], 80.1%; in test [6], 76.5%. Moreover, the growth is 88.3% in test [7]; 56.9% in test [8]; 90.4% in [9]; 95.5% in test [10]; 71% in [20]; 81.1% in test [11]. Moreover, the growth in [12] was 60.9%; in test [14], 85.4%; in [15], 57.1%; in test [16], 124%; in test [17], 68.6%; in [18] it was 70.9%.
Consider `O=C(O)c1cc2c(s1)C(=O)c1sccc1C2=O`, for which the growth in test [1] was -59.3% (active); in test [2], 65.8%; in test [3] it was -91.6% (active); in test [4], -2.34% (active); in test [5] it was 30.4%; in test [6], 56.5%. Besides, the growth in test [7] was -100% (active); in [8], 51%; in test [19] it was -72.5% (active); in test [11], -46.9% (active); in [12], -43.1% (active); in [14] it was 80.1%. The growth in test [15] was 107%; in test [16], 103%; in [17], 42.5%; in test [18], 72.3%.
For the compound `Cc1cc(C(=C2C=CC(=Nc3ccccc3)C=C2)c2ccc(Nc3ccccc3)cc2)ccc1N`, the growth in test [1] was -31.7% (active); in test [2], -75.4% (active); in [3] it was -74.6% (active); in test [4], -55.4% (active); in test [5], -97.4% (active); in [6], -60.4% (active). In addition, the growth was -95.9% (active) in test [7]; -65.6% (active) in [8]; -82.3% (active) in [9]; -87.4% (active) in test [10]; -42.7% (active) in test [20]; -63.5% (active) in [11]. Also, the growth in test [12] is -67.4% (active); in test [14], -89.8% (active); in test [15] it was -56.6% (active); in [16], -78.8% (active); in test [17], 3.34% (active); in [18], 22.2%.
For `CC(=O)c1ccc2c(c1)CCc1ccccc1-2`, the growth in [1] is 93.9%; in test [2] it was 102%; in test [3], 87.1%; in test [4] it was 103%; in [5], 95.6%; in [6], 100%. Also, the growth in test [7] is 99.6%; in test [8], 109%; in test [19], 113%; in test [9] it was 101%; in test [11] it was 109%; in test [12], 105%. In addition, the growth in test [13] is 99.9%; in test [14], 108%; in [15] it was 101%; in test [16], 63.1%; in [17], 109%; in test [18] it was 114%.
